Records with an inconclusive call do not appear. Unless noted, calls come from the whole dose curve; as a rule, active = well fitted curve in either direction with a large enough effect (not every such curve was filed as active); inconclusive = small, poorly fitted or top-dose-only effect, or another doubt; inactive = flat fitted curve, though single readings scatter.
Key:
[1] = AP1 Signaling Pathway (AID 357); settings: ME-180 AP-1-bla reporter, EGF-induced, beta-lactamase ratio, 5 h; at 17.2 µM (top of the series) unless noted;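 note: ME-180 reporter cells stimulated with EGF at its EC50 level; % is set by controls: 0 for no effect and ±100 for the full control effect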
Method in brief: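 A ratiometric CCF4 readout (405 nm excitation; 460 and 530 nm emission) quantified AP-1-driven beta-lactamase in ME-180 cells after 5 h with compound and EC50 EGF; AC50 values were derived for activators and inhibitors.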

[2] = NFAT Signaling Pathway (AID 444); settings: Jurkat NFAT-bla M1, carbachol, beta-lactamase ratio, 5 h; at 17.2 µM (top of the series) unless noted;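 note: carbachol stimulus at about its EC50 of 1 µM final; % is set by controls: 0 for no effect and ±100 for the full control effect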
Method in brief: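 Read-out: CCF4 FRET ratio (460 nm/530 nm) after 1 h RT dye loading, used for %activity and AC50 from titration series. Cells: Jurkat NFAT-β-lactamase/M1 line, treated with compound plus 1 uM carbachol for 5 h, 37 °C.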

[3] = Stat Signaling Pathway (AID 446); settings: ME-180 SIE beta-lactamase reporter, IL-6 stimulated, 5 h; at 17.2 µM (top of the series) unless noted;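 note: ME-180 cervical cancer cells given 40 pM IL-6 alongside compound; SIE-controlled beta-lactamase reporter measured as 460/530 nm FRET emission ratio; % is set by controls: 0 for no effect and ±100 for the full control effect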
Method in brief: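 ME-180 SIE-bla cells; overnight plating; cpd + IL-6 40 pM, 5 h, 37 C; LiveBLAzer 2.5 h RT; 460/530 nm emission ratio. Normalized to 300 pM IL-6 and 125 nM JAK inhibitor controls.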

[4] = target: Glucocorticoid receptor (Homo sapiens) (UniProt P04150); test: GR-GFP Redistribution (AID 450;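 active = compounds whose dose series gives a full or clear partial fitted curve of increased nuclear translocation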; note: potency is the fitted concentration of half-maximal effect)
Sequence of Glucocorticoid receptor (Homo sapiens) (P04150 whole entry, looked up): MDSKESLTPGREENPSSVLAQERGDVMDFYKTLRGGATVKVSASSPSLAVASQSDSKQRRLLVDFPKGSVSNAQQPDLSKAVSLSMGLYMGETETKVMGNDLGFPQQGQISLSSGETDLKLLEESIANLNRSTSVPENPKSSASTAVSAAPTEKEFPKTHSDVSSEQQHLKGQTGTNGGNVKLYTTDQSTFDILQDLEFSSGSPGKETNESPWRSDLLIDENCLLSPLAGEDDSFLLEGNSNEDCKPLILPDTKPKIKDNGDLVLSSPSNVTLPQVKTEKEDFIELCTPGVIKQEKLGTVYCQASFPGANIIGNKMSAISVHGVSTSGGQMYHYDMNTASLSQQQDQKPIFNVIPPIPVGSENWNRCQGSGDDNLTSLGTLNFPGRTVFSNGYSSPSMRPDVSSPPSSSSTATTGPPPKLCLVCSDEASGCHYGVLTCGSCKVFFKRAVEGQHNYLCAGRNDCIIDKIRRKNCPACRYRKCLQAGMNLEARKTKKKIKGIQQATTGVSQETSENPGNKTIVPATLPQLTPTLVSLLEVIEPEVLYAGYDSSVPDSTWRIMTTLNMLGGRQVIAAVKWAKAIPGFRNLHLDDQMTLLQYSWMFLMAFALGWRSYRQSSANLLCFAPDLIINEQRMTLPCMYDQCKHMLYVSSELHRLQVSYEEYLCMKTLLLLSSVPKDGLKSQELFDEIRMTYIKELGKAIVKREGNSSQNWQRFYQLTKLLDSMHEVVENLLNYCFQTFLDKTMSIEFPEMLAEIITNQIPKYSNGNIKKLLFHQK

Cc1ccc(-n2ncc3c(N4CCCC4)ncnc32)c(C)c1
inactive: activity change, negative = inhibition [1] -15% | activity change, negative = inhibition [2] 22.5% | activity, negative = inhibition [3] -1.13% | Potency [4] > 20.6 µM

COc1cc(C2C(C#N)=C(N)Oc3cc(C)n(CCN4CCOCC4)c(=O)c32)cc(OC)c1OC (centres undefined)
inactive: activity change, negative = inhibition [1] 10.6% | activity change, negative = inhibition [2] 6.98% | activity, negative = inhibition [3] -2.02% | Potency [4] > 20.6 µM

O=C(CSc1nnc(-c2ccccc2)c(-c2ccccc2)n1)N1CCOCC1
inactive: activity change, negative = inhibition [1] -3.06% | activity change, negative = inhibition [2] 0.00472% | activity, negative = inhibition [3] 8.97% | Potency [4] > 20.6 µM

COc1cc(C2NC(=O)NC(C)=C2C(=O)Nc2cccc(C)c2C)cc(OC)c1OC (centres undefined)
inactive: activity change, negative = inhibition [1] 2.82% | activity change, negative = inhibition [2] 10.2% | activity, negative = inhibition [3] -2.31% | Potency [4] > 20.6 µM

CCOC(=O)c1ccc(NC(=O)Cn2nnc3ccccc32)cc1
inactive: activity change, negative = inhibition [1] -12.4% | activity change, negative = inhibition [2] 12.9% | activity, negative = inhibition [3] -15% | Potency [4] > 20.6 µM

CC(C)=CCC(C)(C)CNC(=O)NC1CCCCC1
inactive: activity change, negative = inhibition [1] -8.2% | activity change, negative = inhibition [2] 19% | activity, negative = inhibition [3] 10.9% | Potency [4] > 20.6 µM

O=C(O)CCc1nn2cc(-c3ccccc3)nc2[nH]c1=O
inactive: activity change, negative = inhibition [1] 6.39% | activity change, negative = inhibition [2] -22.2% | activity, negative = inhibition [3] 10.5% | Potency [4] > 20.6 µM

COc1ccc(/C(O)=C2/C(=O)C(=O)N(Cc3ccco3)C2c2cccs2)cc1 (centres undefined)
inactive: activity change, negative = inhibition [1] 7% | activity change, negative = inhibition [2] -13.1% | activity, negative = inhibition [3] -19.8% | Potency [4] > 20.6 µM

COc1ccc(OC)c(C2C(C(=O)c3ccco3)=C(O)C(=O)N2CCCN2CCOCC2)c1 (centres undefined)
inactive: activity change, negative = inhibition [1] 11.5% | activity change, negative = inhibition [2] 0.311% | activity, negative = inhibition [3] -6.98% | Potency [4] > 20.6 µM

Cc1ccc2c(c1)C(CCN)C(=O)N2Cc1ccccc1 (centres undefined)
inactive: activity change, negative = inhibition [1] 19.6% | activity change, negative = inhibition [2] -9.23% | activity, negative = inhibition [3] 5.36% | Potency [4] > 20.6 µM

CCCSc1nnc2n(Cc3ccccc3)c(=O)c3c4c(sc3n12)CCC4
inactive: activity change, negative = inhibition [1] 27.1% | activity change, negative = inhibition [2] 0.0627% | activity, negative = inhibition [3] -7.18% | Potency [4] > 20.6 µM

CCOC(=O)c1c(C)[nH]sc1=S
inactive: activity change, negative = inhibition [1] 4.4% | activity change, negative = inhibition [2] -1.05% | activity, negative = inhibition [3] -4.25% | Potency [4] > 20.6 µM

COc1cccc(OC)c1-c1nn2c(-c3ccccc3Cl)nnc2s1
inactive: activity change, negative = inhibition [1] -22.5% | activity change, negative = inhibition [2] -8.73% | activity, negative = inhibition [3] -3.22% | Potency [4] > 20.6 µM

CCN(CC)S(=O)(=O)c1ccc2c(c1)c(C(=O)O)cn2C
inactive: activity change, negative = inhibition [1] -6.47% | activity change, negative = inhibition [2] -1.02% | activity, negative = inhibition [3] 1.11% | Potency [4] > 20.6 µM

COc1ccc(CC(=O)n2c(CC#N)nc3ccccc32)cc1OC
inactive: activity change, negative = inhibition [1] -7.74% | activity change, negative = inhibition [2] 10.4% | activity, negative = inhibition [3] -5.7% | Potency [4] > 20.6 µM

COc1ccc2[nH]c(C)c(C(=O)CN3CCOCC3)c2c1
inactive: activity change, negative = inhibition [1] 12.7% | activity change, negative = inhibition [2] -9.22% | activity, negative = inhibition [3] -2.66% | Potency [4] > 20.6 µM

c1ccc(OCc2nn3c(-c4ccco4)nnc3s2)cc1
inactive: activity change, negative = inhibition [1] 27.2% | activity change, negative = inhibition [2] 1.21% | activity, negative = inhibition [3] -4.83% | Potency [4] > 20.6 µM

Nc1ncnc2nc(SCc3ccccc3)[nH]c12
inactive: activity change, negative = inhibition [1] -9.21% | activity change, negative = inhibition [2] -4.19% | activity, negative = inhibition [3] -9.74% | Potency [4] > 20.6 µM

O=C1c2ccccc2S(=O)(=O)N1CC(O)COc1ccc(Cl)cc1 (centres undefined)
inactive: activity change, negative = inhibition [1] -4.25% | activity change, negative = inhibition [2] -2.04% | activity, negative = inhibition [3] -1.8% | Potency [4] > 20.6 µM

CC(C)OC(=O)CCNc1n[nH]c(=O)[nH]c1=O
inactive: activity change, negative = inhibition [1] 5.78% | activity change, negative = inhibition [2] 0.573% | activity, negative = inhibition [3] 0.163% | Potency [4] > 20.6 µM

CCOC(=O)C1=C(N)N2C(=O)CSC2=C(C(=O)OC)C1
inactive: activity change, negative = inhibition [1] -12.4% | activity change, negative = inhibition [2] 12.5% | activity, negative = inhibition [3] -25.6% | Potency [4] > 20.6 µM

CC(NC(=O)CSc1nnc(COc2ccccc2)o1)c1ccccc1 (centres undefined)
inactive: activity change, negative = inhibition [1] -6.03% | activity change, negative = inhibition [2] -0.274% | activity, negative = inhibition [3] 2.03% | Potency [4] > 20.6 µM

Cn1c(=O)[nH]c(=O)c2c1nc(Br)n2CCSc1ncccn1
inactive: activity change, negative = inhibition [1] 5.72% | activity change, negative = inhibition [2] -10.8% | activity, negative = inhibition [3] 4.76% | Potency [4] > 20.6 µM

Cc1cc(=O)oc(C)c1C(=O)Nc1ccc2nsnc2c1
inactive: activity change, negative = inhibition [1] 6.72% | activity change, negative = inhibition [2] -6.31% | activity, negative = inhibition [3] 8.13% | Potency [4] > 20.6 µM

Cn1c(=O)c2c(nc(N3CCC(C(N)=O)CC3)n2CCSc2nc3ccccc3s2)n(C)c1=O
inactive: activity change, negative = inhibition [1] -0.203% | activity change, negative = inhibition [2] -5.54% | activity, negative = inhibition [3] 1.48% | Potency [4] > 20.6 µM

CCOC(=O)c1[nH]c2cc3c(cc2c1NC(=O)CN1CC(C)CC(C)C1)OCO3 (centres undefined)
inactive: activity change, negative = inhibition [1] -14.1% | activity change, negative = inhibition [2] -21% | activity, negative = inhibition [3] -2.27% | Potency [4] > 20.6 µM

Source: PubChem BioAssay (NCATS)
